Sampled rows, rich in hits. Any-hit rate of the full collection: about 21%.
CHX counter – counter-screen hit for Shiga toxin inhibitors, cycloheximide; cell reporter, cycloheximide protein synthesis inhibition counterscreen; max response, %; hit rate 12% among 300,000; AID 2314; in the data active means max response mostly above about 13%, no sharp cut-off; inactive means mostly below about 14%; further: read at 38.3 µM for the half of the compounds with a filed dose
Pf growth 48h – inhibits P. falciparum growth in the first generation, 48 h; Potency, µM (doses to about 28.7 µM), usual class: inhibitors; hit rate 5.9% among 310,000; P. falciparum luciferase growth in erythrocytes, 48 h
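Parasite viability was followed by luminescence of a genomically integrated firefly luciferase. Cultures held 0.1% parasitemia at 2% hematocrit (final), incubated under 5% CO2 at 37 C.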
Pf growth 96h – P. falciparum growth inhibition at 96 hour, primary screen for plastid delayed-death inhibitors; AID 504834; Potency, µM (series often up to 28.7 µM), actives largely listed as inhibitors; hit rate 6.9% among 320,000; P. falciparum luciferase reporter growth, 96 h
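Parasite growth measured via integrated firefly luciferase reporter in P. falciparum. Infected erythrocytes at 2% hematocrit, 0.05% parasitemia final were treated 96 hours at 37 C under 5% CO2, and luminescence was read.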
Shiga inhibitor – inhibitors of Shiga toxin in Vero cells. Vero cells, Shiga toxin protein synthesis inhibition reporter. inhibition, % at 38.7 µM. hit rate 9.2% among 290,000; in the data active means inhibition mostly above about 28%, no sharp cut-off; inactive means mostly below about 43%
HCV inh – blocks hepatitis C virus | Potency, µM (highest dose often 41.8 µM), hits mostly inhibitors | Huh7.5.1 HCVcc-Cre infection, luciferase reporter, 44 h | hit rate 3.4% among 340,000
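Infectious HCV cell culture screen: compound-treated cells (1,000/well, pre-plated 4 h) are infected with HCVcc-Cre at roughly 0.5 moi and grown 44 h. Infection is quantified by luciferase signal after 15 min substrate incubation at room temperature.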
HCMV antiviral – blocks human cytomegalovirus replication. HFF cells, HCMV-luciferase reporter, 72 h; active compounds read low. activity change, negative = inhibition, % at 57.5 µM. hit rate 4.5% among 410,000. AID 1259415; in the data active means activity change below about -60%; inconclusive means no clear call, values can overlap the other calls; inactive means above about -39%
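Inhibition of viral replication was scored as loss of reporter luminescence in HFFs infected with HCMV-luciferase (MOI 1 PFU/cell) for 72 h; compounds tested at 2 doses, normalized to buffer and Salinomycin controls.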
Each line names hits and unclear results; the compound was inactive in the other large screens; ! = not active in a repeat. Unless noted, the call rests on the fitted dose curve; in most records, active means well fitted inhibition curve with a large enough effect; inconclusive means small, poorly fitted or top-dose-only effect, or another doubt; inactive means no such curve, though single readings can be large or run the other way.

COc1ccc(OC)c(CNS(=O)(=O)c2cc(-c3onc(C)c3C)ccc2C)c1	none (no result: CHX counter, Pf growth 48h, Pf growth 96h, Shiga inhibitor, HCV inh)
O=C(Nc1ccc2c(c1)OCO2)N1CCCc2ccccc21	CHX counter 35, Shiga inhibitor 85
CCOC(=O)N1CCN(C(=O)c2ccc3c(c2)N(Cc2cc(C)ccc2C)C(=O)c2ccccc2S3=O)CC1 (stereo not given)	Pf growth 48h inconclusive, HCV inh inconclusive, HCMV antiviral -88!
CC1=C(C(=O)OCCNC(=O)c2ccccc2O)C(c2ccccc2[N+](=O)[O-])C(C(=O)OCC2CCCO2)=C(C)N1 (stereo not given)	Pf growth 48h inconclusive, Pf growth 96h 5.22µM, HCV inh inconclusive, HCMV antiviral inconclusive
C/C(Cn1nnc([N+](=O)[O-])n1)=N\NC(=O)c1ccc(C)cc1	CHX counter 43.4, Pf growth 48h inconclusive, Pf growth 96h inconclusive, Shiga inhibitor 81.8, HCV inh inconclusive
O=C(CC(c1ccccc1)c1ccccc1O)N1CCCC1 (stereo not given)	none (no result: Pf growth 96h)
O=C(NC1CCN(C(=O)Nc2ccc(F)cc2)CC1)c1cccc(F)c1	none
CCN1CCOC(=O)C1CC(=O)Nc1cc(C)ccc1OC (stereo not given)	none (no result: CHX counter, Pf growth 48h, Pf growth 96h, Shiga inhibitor, HCV inh)
CCOC(=O)C(Cc1ccc(OC)c([N+](=O)[O-])c1)NC(=O)CCC(=O)Nc1ccc(OC)cc1 (stereo not given)	HCMV antiviral -105
CCn1c(SCC(=O)c2c[nH]c3ccccc23)nc2cc(S(=O)(=O)N3CCOCC3)ccc21	Pf growth 48h 9.3µM, Pf growth 96h 2.3µM, HCV inh inconclusive, HCMV antiviral inconclusive
CCOC(=O)C1(CC2CCCCO2)CCN(C(=O)Nc2ccccc2CC)CC1 (stereo not given)	HCMV antiviral -64.6
Cc1ccc(S(=O)(=O)NCCCCCC(=O)Nc2cccc(C)c2)cc1	Pf growth 96h 12µM
O=C(Cc1ccc(F)cc1)Nc1cc(S(=O)(=O)N2CCOCC2)ccc1N1CCCCC1	none (no result: CHX counter, Pf growth 48h, Pf growth 96h, Shiga inhibitor, HCV inh)
O=C(COC(=O)c1cccnc1Cl)c1cccc(Cl)c1	CHX counter 34.1, Shiga inhibitor 38.7 (no result: Pf growth 48h)
COCCN1CCc2nc(SCC(=O)Nc3ccc(C)c(Cl)c3)[nH]c(=O)c2C1	none (no result: CHX counter, Pf growth 48h, Pf growth 96h, Shiga inhibitor, HCV inh)
N#C/C(=C\c1ccccc1)C(=O)Nc1cccnc1	none
CC(=O)c1cccc(NC(=O)Cn2c(C)c3cnn(-c4ccccc4)c(=O)c3c2C)c1	none (no result: CHX counter, Pf growth 48h, Pf growth 96h, Shiga inhibitor, HCV inh)
CCOC(=O)c1cnn2c(C(F)(F)F)cc(-c3ccco3)nc12	none
Cc1cccc(-c2nc3c4ccccc4nc(NCCc4ccccc4)n3n2)c1	none (no result: CHX counter, Pf growth 48h, Pf growth 96h, Shiga inhibitor, HCV inh)
O=C(CSc1nc2c(c(C(F)(F)F)n1)CCc1ccccc1-2)NCc1ccco1	HCV inh inconclusive
CCn1c(SCC(N)=O)nnc1-c1ccco1	none
COc1ccc(CCC(=O)Nc2cc(Cl)ccc2OC)cc1	Pf growth 96h inconclusive, HCV inh inconclusive (no result: Pf growth 48h)
Cc1ccc(S(=O)(=O)NC(=O)NCCc2ccccc2)cc1	CHX counter 14.5, HCMV antiviral inconclusive
C/C(=N/NC(=S)Nc1cccc(C)c1)c1cccc([N+](=O)[O-])c1	Pf growth 48h 12µM
COc1cc(OC)c2c(-c3ccccc3)cc(=O)oc2c1C(CC(=O)N1CCCC1)c1ccc(N(C)C)cc1 (stereo not given)	none (no result: Pf growth 48h, Pf growth 96h, HCV inh, HCMV antiviral)
CCOC(=O)c1nn(-c2cccc(OC)c2)c2nc(Nc3ccccc3)cc(=O)n12	Pf growth 96h inconclusive, HCV inh 11µM
Cc1nc(N2CCN(c3ccccn3)CC2)c2c(C)c(C(=O)Nc3ccc(Br)cc3C)sc2n1	Pf growth 48h 2.9µM, HCMV antiviral inconclusive
O=C(CC1SC(N2CCCC2)=NC1=O)Nc1ccc(C(=O)N2CCN(c3cccc(Cl)c3)CC2)cc1 (stereo not given)	Pf growth 48h 8.3µM, Pf growth 96h inconclusive (no result: CHX counter, Shiga inhibitor)
CC(CCc1ccccc1)NC(=O)c1ccc(C(=O)NC(C)CCc2ccccc2)cc1 (stereo not given)	HCV inh inconclusive (no result: Pf growth 48h)
Cc1ccc(OCCN2C(=O)C(=O)c3cc(C)ccc32)cc1	HCV inh inconclusive, HCMV antiviral -92
Cc1ccc(C)c(CN2C(=O)c3ccccc3S(=O)(=O)c3ccc(C(=O)Nc4ccccc4C(F)(F)F)cc32)c1	none (no result: CHX counter, Pf growth 48h, Pf growth 96h, Shiga inhibitor, HCV inh)
O=C(CNC(=O)c1ccccc1O)N/N=C/c1cc(Br)ccc1OC(=O)/C=C/c1ccco1	Pf growth 48h inconclusive, Pf growth 96h 8.28µM, HCV inh inconclusive, HCMV antiviral -74.0
CCC(Oc1ccccc1OC)C(=O)Nc1ccc2c(c1)OCO2 (stereo not given)	none
Fc1ccc(-c2ncc3ccccn23)cc1	CHX counter 33, Pf growth 96h inconclusive
COc1ccc(Cn2c(O)c(C=Nc3ccc(O)cc3)c3ccccc3c2=O)cc1	Pf growth 96h 11.7µM, HCV inh inconclusive, HCMV antiviral inconclusive
CN(C)c1ccc(C(=O)N[C@H]2CC[C@@]34CCCN3C(=O)CCC[C@H]4[C@H]2Cc2ccccc2)cc1	none (no result: CHX counter, Pf growth 48h, Pf growth 96h, Shiga inhibitor, HCV inh)
COc1cc(/C=N/N=C2/C(=O)Nc3ccccc32)ccc1O	CHX counter 23, Pf growth 96h inconclusive
Cc1ccc(NC(=O)C2CCCN2C(=O)NC2CCCCC2)cc1F (stereo not given)	none
Cc1ccc(NC(=O)c2cccc(S(=O)(=O)N(C)C3CCCCC3)c2)nc1	Pf growth 48h 5.2µM, Pf growth 96h 9.3µM (no result: CHX counter, Shiga inhibitor)
CCCNC1=C(N(C(C)=O)c2cccc(F)c2)C(=O)c2ccccc2C1=O	HCV inh 7.94µM, HCMV antiviral -99.6
Cc1ccc(Nc2nc(COC(=O)C3CC3)cs2)cc1	CHX counter 52, Shiga inhibitor 75
COc1ccc(/C=N/NC(=O)c2ccco2)cc1COc1ccc(F)cc1	Pf growth 48h 9.3µM, Pf growth 96h inconclusive
Cc1nc2sc3c(c2c(=O)n1/N=C/c1ccco1)CCCC3	Pf growth 96h inconclusive, HCV inh inconclusive, HCMV antiviral inconclusive
COCCNS(=O)(=O)c1cc(-c2nn(C)c(=O)c3ccccc23)ccc1C	none (no result: Pf growth 96h)
CCN(CC)C(=O)C1CCCN(C/C=C/c2ccccc2)C1 (stereo not given)	Pf growth 96h inconclusive
Cc1cc(NC(=O)Nc2cccc3ccccc23)no1	HCV inh inconclusive
COc1cc(/C(C)=N/NC(=O)c2ccc(CSc3nncn3C)cc2)cc(OC)c1OC	Pf growth 96h 13.1µM
Cc1ccc(C(C(=O)NC2CCCCC2)N(C(=O)Cc2c[nH]c3ccccc23)c2ccccc2C)o1 (stereo not given)	Pf growth 48h inconclusive
